# Data: the supplement of paper PMC10849652
# About 7,900 targets were measured; listed, in parts, are those with a hit and a random draw of the rest. About 0.6% of all pairs of compound and target were hits. Values without a mark were called inactive.
# Columns and labels:
# Assay in all cases: log2 fold change, soluble protein after heating vs DMSO (PISA); higher = thermal stabilisation; K562 cells, 10 uM, 30 min; active = over 0.2 and 3.5 SD of the protein, either way, in both replicates (recomputed)
# [1] = target: ZC3H8 (UniProt Q8N5P1)
# ZC3H8, sequence (Q8N5P1 whole entry, looked up): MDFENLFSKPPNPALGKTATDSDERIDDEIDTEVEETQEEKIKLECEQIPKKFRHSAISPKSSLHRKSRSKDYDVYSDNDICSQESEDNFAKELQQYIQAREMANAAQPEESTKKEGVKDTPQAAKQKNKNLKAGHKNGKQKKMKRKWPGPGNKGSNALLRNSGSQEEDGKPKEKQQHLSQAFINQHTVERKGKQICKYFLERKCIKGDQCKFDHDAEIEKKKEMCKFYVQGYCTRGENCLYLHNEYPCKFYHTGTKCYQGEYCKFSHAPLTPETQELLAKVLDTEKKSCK
# Procedure, shortened: (§1)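 Thermal stability values are relative to control samples and come from duplicates. They are expressed as log2 fold changes. For measurement, K562 cells (2×10^6 cells/mL) received 10 μM compound for 30 min, and aliquots were heated for 3 min over 48°C-58°C, pooled, and extracted at 4°C in PBS with 0.5% NP-40. Soluble protein, the supernatant after 21,000xg for 90 min, was quantified by TMTpro 16plex LC-MS/MS with equalised channel sums.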
# [2] = target: ZC3HC1 (UniProt Q86WB0)
# ZC3HC1, sequence (Q86WB0 whole entry, looked up): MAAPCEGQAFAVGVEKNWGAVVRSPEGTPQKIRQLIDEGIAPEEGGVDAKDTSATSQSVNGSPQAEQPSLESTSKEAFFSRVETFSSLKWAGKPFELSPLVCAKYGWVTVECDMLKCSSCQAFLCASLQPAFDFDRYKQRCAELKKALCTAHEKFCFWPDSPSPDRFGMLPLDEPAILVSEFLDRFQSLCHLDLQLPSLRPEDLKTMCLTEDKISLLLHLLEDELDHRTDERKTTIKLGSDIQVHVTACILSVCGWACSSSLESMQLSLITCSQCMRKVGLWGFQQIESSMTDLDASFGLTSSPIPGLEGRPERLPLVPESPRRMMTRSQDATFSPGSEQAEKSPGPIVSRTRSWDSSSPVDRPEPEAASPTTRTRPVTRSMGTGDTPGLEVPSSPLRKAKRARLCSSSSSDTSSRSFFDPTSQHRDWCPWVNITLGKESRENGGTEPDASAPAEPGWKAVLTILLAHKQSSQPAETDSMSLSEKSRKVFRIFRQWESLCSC
# Procedure, shortened: as §1
# [3] = target: ZCCHC9 (UniProt Q8N567)
# ZCCHC9, sequence (Q8N567 whole entry, looked up): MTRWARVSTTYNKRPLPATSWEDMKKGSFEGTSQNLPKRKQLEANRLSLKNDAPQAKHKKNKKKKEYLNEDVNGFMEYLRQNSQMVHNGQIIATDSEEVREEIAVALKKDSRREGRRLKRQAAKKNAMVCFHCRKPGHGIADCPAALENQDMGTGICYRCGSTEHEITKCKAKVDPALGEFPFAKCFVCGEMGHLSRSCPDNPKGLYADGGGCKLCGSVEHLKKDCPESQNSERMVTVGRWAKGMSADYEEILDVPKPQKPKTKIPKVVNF
# Procedure, shortened: as §1
# [4] = target: ZDHHC17 (UniProt Q8IUH5)
# ZDHHC17, sequence (Q8IUH5 whole entry, looked up): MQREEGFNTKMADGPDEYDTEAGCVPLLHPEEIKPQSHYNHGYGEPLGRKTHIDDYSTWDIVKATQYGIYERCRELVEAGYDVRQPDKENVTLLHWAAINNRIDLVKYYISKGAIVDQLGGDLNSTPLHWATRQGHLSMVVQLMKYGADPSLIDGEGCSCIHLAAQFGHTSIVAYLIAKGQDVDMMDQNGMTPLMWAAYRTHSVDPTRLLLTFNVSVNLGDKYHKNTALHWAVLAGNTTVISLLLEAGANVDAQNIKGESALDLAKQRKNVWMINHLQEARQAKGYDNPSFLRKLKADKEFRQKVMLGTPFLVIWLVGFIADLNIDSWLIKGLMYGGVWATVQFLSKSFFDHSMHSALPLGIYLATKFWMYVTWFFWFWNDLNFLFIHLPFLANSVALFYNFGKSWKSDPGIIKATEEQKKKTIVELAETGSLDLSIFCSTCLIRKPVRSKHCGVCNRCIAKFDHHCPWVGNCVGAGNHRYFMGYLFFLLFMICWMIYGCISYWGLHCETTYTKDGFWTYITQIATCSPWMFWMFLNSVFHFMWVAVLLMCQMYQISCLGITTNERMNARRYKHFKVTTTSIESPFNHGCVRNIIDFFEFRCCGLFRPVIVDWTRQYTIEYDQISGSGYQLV
# Procedure, shortened: as §1
# [5] = target: ZDHHC20 (UniProt Q5W0Z9)
# ZDHHC20, sequence (Q5W0Z9 whole entry, looked up): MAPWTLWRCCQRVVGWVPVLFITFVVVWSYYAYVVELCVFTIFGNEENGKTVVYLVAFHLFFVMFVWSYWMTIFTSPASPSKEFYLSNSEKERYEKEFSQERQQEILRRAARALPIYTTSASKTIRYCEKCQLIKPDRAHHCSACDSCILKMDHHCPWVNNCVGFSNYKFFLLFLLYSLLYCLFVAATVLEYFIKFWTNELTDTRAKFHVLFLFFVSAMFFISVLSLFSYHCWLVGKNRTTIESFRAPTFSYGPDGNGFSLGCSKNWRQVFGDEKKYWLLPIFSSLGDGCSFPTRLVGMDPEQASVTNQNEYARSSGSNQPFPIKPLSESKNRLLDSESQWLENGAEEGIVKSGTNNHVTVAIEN
# Procedure, shortened: as §1
# [6] = target: ZDHHC5 (UniProt Q9C0B5)
# ZDHHC5, sequence (Q9C0B5 whole entry, looked up): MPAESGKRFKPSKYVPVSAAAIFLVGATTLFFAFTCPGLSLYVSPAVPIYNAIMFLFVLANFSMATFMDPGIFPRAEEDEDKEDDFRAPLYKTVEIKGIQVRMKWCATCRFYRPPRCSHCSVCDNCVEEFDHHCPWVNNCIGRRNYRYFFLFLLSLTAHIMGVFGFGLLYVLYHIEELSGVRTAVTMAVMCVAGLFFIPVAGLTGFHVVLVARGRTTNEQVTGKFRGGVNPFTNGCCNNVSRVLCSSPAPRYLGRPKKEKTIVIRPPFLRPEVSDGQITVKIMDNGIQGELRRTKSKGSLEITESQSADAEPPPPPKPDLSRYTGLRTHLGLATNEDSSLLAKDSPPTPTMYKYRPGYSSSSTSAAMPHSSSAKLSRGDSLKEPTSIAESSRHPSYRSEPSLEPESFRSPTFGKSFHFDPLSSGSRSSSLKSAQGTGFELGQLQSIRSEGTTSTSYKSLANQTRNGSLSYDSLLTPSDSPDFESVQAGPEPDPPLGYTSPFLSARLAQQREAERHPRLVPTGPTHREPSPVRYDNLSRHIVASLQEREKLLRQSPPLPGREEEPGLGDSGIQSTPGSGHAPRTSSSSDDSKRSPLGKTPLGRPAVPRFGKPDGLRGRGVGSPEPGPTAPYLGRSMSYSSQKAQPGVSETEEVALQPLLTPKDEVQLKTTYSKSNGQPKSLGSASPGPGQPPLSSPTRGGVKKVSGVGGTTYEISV
# Procedure, shortened: as §1
# [7] = target: ZDHHC7 isoform 2 (UniProt Q9NXF8)
# ZDHHC7 isoform 2, sequence (Q9NXF8 whole entry, looked up, canonical isoform): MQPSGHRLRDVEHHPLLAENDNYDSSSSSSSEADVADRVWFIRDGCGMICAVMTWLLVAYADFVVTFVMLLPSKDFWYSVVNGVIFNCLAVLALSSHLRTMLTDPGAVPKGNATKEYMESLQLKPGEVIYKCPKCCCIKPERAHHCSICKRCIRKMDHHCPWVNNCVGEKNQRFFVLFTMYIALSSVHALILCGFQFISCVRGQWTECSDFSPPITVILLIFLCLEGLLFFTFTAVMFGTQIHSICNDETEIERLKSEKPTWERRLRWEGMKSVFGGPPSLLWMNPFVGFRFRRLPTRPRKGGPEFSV
# Procedure, shortened: as §1
# [8] = target: ZDHHC8 isoform 3 (UniProt Q9ULC8)
# ZDHHC8 isoform 3, sequence (Q9ULC8 whole entry, looked up, canonical isoform): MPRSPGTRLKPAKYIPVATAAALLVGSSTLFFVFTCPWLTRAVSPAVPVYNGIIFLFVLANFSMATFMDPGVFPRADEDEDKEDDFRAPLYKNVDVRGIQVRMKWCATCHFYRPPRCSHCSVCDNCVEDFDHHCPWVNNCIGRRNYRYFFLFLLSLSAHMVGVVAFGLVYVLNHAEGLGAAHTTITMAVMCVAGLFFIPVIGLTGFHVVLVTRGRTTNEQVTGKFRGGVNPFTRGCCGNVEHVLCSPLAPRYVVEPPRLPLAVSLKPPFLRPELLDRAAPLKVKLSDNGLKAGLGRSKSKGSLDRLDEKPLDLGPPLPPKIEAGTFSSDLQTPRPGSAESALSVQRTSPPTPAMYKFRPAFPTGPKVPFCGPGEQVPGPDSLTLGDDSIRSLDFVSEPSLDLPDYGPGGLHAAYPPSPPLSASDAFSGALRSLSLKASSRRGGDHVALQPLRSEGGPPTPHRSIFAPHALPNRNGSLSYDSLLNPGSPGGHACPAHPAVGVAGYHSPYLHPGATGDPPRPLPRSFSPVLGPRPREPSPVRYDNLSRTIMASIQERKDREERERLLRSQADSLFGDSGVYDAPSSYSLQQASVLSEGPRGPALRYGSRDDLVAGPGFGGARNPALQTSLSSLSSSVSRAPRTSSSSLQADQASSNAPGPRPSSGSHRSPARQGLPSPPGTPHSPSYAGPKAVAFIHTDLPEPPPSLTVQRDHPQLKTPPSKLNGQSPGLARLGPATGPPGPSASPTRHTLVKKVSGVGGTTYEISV
# Procedure, shortened: as §1
SMILES,log2 fold change [1],log2 fold change [2],log2 fold change [3],log2 fold change [4],log2 fold change [5],log2 fold change [6],log2 fold change [7],log2 fold change [8]
Oc1cc(-c2nc(-c3ccccc3)[nH]c2-c2ccncc2)ccc1Cl,-0.076,0.024,-0.271,0.002,-0.232,0.01,0.026,
COc1cc2ncnc(Nc3ccc(F)c(Cl)c3)c2cc1OCCCN1CCOCC1 [gefitinib],0.021,0.004,-0.062,0.04,-0.067,0.031,0.062,0.023
CN1CCN(CCOc2cc(OC3CCOCC3)c3c(Nc4c(Cl)ccc5c4OCO5)ncnc3c2)CC1 [saracatinib],0.088,0.024,,-0.009,-0.045,0.034,0.034,0.188
Cc1cccc(-c2[nH]c(C(C)(C)C)nc2-c2ccc3nccnc3c2)n1,-0.176,0.119,-0.133,-0.095,-0.007,-0.013,0.335,-0.03
CN(CCOc1ccc(C[C@@H]2SC(=O)NC2=O)cc1)c1ccccn1 (racemic) [rosiglitazone],-0.171,0.086,-0.131,0.052,0.059,-0.016,,0.038
Cc1cc(Nc2cc(N3CCN(C)CC3)nc(Sc3ccc(NC(=O)C4CC4)cc3)n2)n[nH]1 [tozasertib],0.058,0.047,0.04,-0.02,0.006,-0.057,-0.04,-0.041
O=C(Nc1nc2ccccc2n1CCN1CCOCC1)c1cccc([N+](=O)[O-])c1 [IRAK-1-4 Inhibitor I],-0.098,-0.017,-0.085,-0.008,-0.044,-0.043,0,-0.049
CN1CCc2c(c3ccccc3n2Cc2ccc(C(=O)NO)cc2)C1 [Tubastatin A],-0.034,0.07,0.103,-0.012,0.02,0.051,-0.003,0.058
C[C@H](Nc1ncnc2nc[nH]c12)c1cc2cccc(Cl)c2c(=O)n1-c1ccccc1 [duvelisib],-0.126,-0.002,,0.036,0.04,-0.044,0.082,-0.038
Cc1ccc(NC(=O)c2cccc(N(C)C)c2)cc1NC(=O)c1ccc(O)cc1,0.03,-0.209,0.062,0.01,0.085,-0.007,0.014,
C=CC(=O)N1CCC[C@@H](n2nc(-c3ccc(Oc4ccccc4)cc3)c3c(N)ncnc32)C1 [ibrutinib],0.03,-0.041,0.06,-0.029,-0.004,0.02,,0.043
Cc1ccc(NC(=O)c2ccc(CN3CC[C@H](N(C)C)C3)c(C(F)(F)F)c2)cc1Nc1nccc(-c2cncnc2)n1 [bafetinib],0.052,0.018,0.144,-0.007,0.104,0,,-0.03
C#Cc1cccc(Nc2ncnc3cc(OCCOC)c(OCCOC)cc23)c1 [erlotinib],-0.091,0.075,-0.099,0.091,0.163,0.028,0.09,
O=C1NC(=O)/C(=C\c2ccc3nccnc3c2)S1,0.044,0.021,-0.015,0.11,0.095,0.007,,-0.002
CC1=C(C(=O)Nc2cc3cn[nH]c3cc2F)C(c2ccc(C(F)(F)F)cc2)CC(=O)N1 (stereo unspecified),-0.072,0.057,0.012,-0.013,0.047,0.022,0.114,-0.083
COc1ccc(Cn2ccc3ccc(C(=O)NO)cc32)cc1,-0.128,0.13,-0.05,0.137,-0.034,-0.01,-0.022,0.07

SMILES,log2 fold change [1],log2 fold change [2],log2 fold change [3],log2 fold change [4],log2 fold change [5],log2 fold change [6],log2 fold change [7],log2 fold change [8]
Cc1nc(Nc2ncc(C(=O)Nc3c(C)cccc3Cl)s2)cc(N2CCN(CCO)CC2)n1 [dasatinib],0.123,-0.214,,-0.002,-0.163,0.019,-0.063,-0.112
Cc1ncc(-c2ccnc(Nc3ccc(S(C)(=O)=O)cc3)n2)n1C(C)C,0.036,-0.01,0.005,-0.022,0.022,-0.009,0.059,-0.014
Cc1cc(SCc2sc(-c3ccc(C(F)(F)F)cc3)nc2C)ccc1OCC(=O)O,-0.039,0.199,,-0.04,-0.249,-0.03,-0.075,0.031
NC1(Cc2ccc(Cl)cc2)CCN(c2ncnc3[nH]ccc23)CC1,-0.01,0.019,-0.1,0.022,0.059,0.071,0,0.063
CNc1nc(-c2ccc3c(N)n[nH]c3c2)cc(N2C[C@@H](C(=O)NC3CCCCC3)CC[C@H]2C)n1,0.012,0.104,,0.017,0.121,0.011,-0.03,0
CCN(CCCOc1ccc2c(Nc3cc(CC(=O)Nc4cccc(F)c4)[nH]n3)ncnc2c1)CCOP(=O)(O)O [barasertib],-0.075,0.108,-0.094,0.067,0.022,-0.001,,0.028
CCn1c(C(=O)N(C2CC2)C2CC2)cc2c3c(ncn3C)c(Nc3cc(C)n(C)n3)nc21,-0.034,-0.059,0.003,-0.061,-0.023,-0.012,0.011,
CC(C)N(C[C@H]1O[C@@H](n2cnc3c(N)ncnc32)[C@H](O)[C@@H]1O)[C@H]1C[C@@H](CCc2nc3cc(C(C)(C)C)ccc3[nH]2)C1 [pinometostat],0.017,-0.005,0.187,0.053,0.025,-0.02,-0.024,0.026
O=C(Nc1cccc(Nc2ncc(Br)c(NCCc3cnc[nH]3)n2)c1)N1CCCC1,0.038,-0.078,0.08,0.011,-0.025,-0.076,0.028,0.06
Cc1ccc(-n2nc(C(C)(C)C)cc2NC(=O)Nc2ccc(OCCN3CCOCC3)c3ccccc23)cc1 [doramapimod],0.038,-0.056,0.169,0.264 (active),-0.025,0.027,0.113,0.359
Cc1nc(Nc2n[nH]c3c2CN(C(=O)N[C@H](CN(C)C)c2ccccc2)C3(C)C)c2sccc2n1,0.081,-0.103,0.159,-0.012,-0.02,-0.037,0.046,0.013
Cc1cn(-c2cc(NC(=O)c3ccc(C)c(Nc4nccc(-c5cccnc5)n4)c3)cc(C(F)(F)F)c2)cn1 [nilotinib],0.016,-0.052,-0.046,-0.004,0.016,0.091,0.104,0.086
Cn1c2cc(S(C)=O)sc2c2cnn(Cc3cccc(N)c3)c(=O)c21 (stereo unspecified),0.127,-0.135,,-0.027,0.084,-0.049,0.02,0.121
CC[C@H](C)n1cc(C)c2c(C(=O)NCc3c(C)cc(C)[nH]c3=O)cc(-c3ccc(N4CCNCC4)nc3)cc21,-0.012,0.164,0.013,-0.022,-0.046,-0.052,-0.099,-0.064
C[C@@H](Oc1cc(-c2cnn(C3CCNCC3)c2)cnc1N)c1c(Cl)ccc(F)c1Cl [crizotinib],0.089,-0.109,0.032,-0.064,0.017,0.075,-0.131,-0.187
Cc1ccc2c(=O)c3ccccc3n(CCCN)c2c1C,-0.277,-0.091,-0.187,0.037,0.028,0.08,0.005,0.02
